# Bioassay records as filed in PubChem.
# Hits are enriched below; roughly 7.9% of the tested compounds scored in any of these assays.
# Lassa entry inh: blocks Lassa virus binding to or entry into cells; 300,000 compounds, 1.2% hits; Lassa virus pseudotype entry inhibition, cell reporter; Potency, µM (titrated, usually from 37.9 µM), actives largely listed as inhibitors; calls by dose curve; tested in HEK293 cells; further: nearly all actives have a fitted effect of over 50% in size
# Marburg entry inh: inhibitors of Marburg virus binding or cell entry | Marburg virus pseudotyped entry inhibition, cell reporter | Potency, µM (top dose mostly 37.8 µM), usual class: inhibitors | 300,000 compounds, 1.8% hits; calls by dose curve; tested in HEK293 cells
# FMDV inh: foot and mouth disease virus antiviral activity; AID 1159524; 410,000 compounds, 1.2% hits; Potency, µM (top dose mostly 57.9 µM), hits mostly inhibitors; FMDV antiviral cell-based qHTS; calls by dose curve; tested in HEK293T cells; further: read-out not given here; nearly all actives have a fitted effect of over 45% in size
# HCMV antiviral: blocks human cytomegalovirus replication | HFF cells, HCMV-luciferase reporter, 72 h; stronger effect = lower value | activity change, negative = inhibition, % at 57.5 µM | 410,000 compounds, 4.5% hits | AID 1259415; in the data active means activity change below about -60%; inconclusive means no clear call, values can overlap the other calls; inactive means above about -39%
#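 Screen run at 2 compound doses on HFFs infected with reporter HCMV, MOI 1 PFU/cell. Luciferase activity from cell lysates at 72 h post infection gave inhibition relative to buffer-only and Salinomycin wells.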
# HCV inh: blocks hepatitis C virus; Potency, µM (series often up to 41.8 µM), hits mostly inhibitors; 340,000 compounds, 3.4% hits; AID 651820; Huh7.5.1 HCVcc-Cre infection, luciferase reporter, 44 h; active means well fitted inhibition curve with a large enough effect; inconclusive means small, poorly fitted or top-dose-only effect, or another doubt; inactive means no such curve, though single readings can be large or run the other way
#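 Compounds are dispensed onto cells plated 4 h earlier at 1,000 per well, with HCVcc-Cre virus (about 0.5 moi) added next. Following 44 h of culture, luminescent signal is measured for 15 sec after 15 min with substrate at room temperature.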
# Numbers stand for hits; n = inactive; u = inconclusive; x = not tested or not shown.
SMILES,Lassa entry inh,Marburg entry inh,FMDV inh,HCMV antiviral,HCV inh
N[C@@H](CCC(=O)N[C@@H](CS)C(=O)NCC(=O)O)C(=O)O,x,x,n,x,x
CCOc1ccc(/C=C/C(=O)C(C(N)=O)=C2SCCS2)cc1,n,u,n,-72.9,n
CC(=O)c1ccc(F)c(-c2cc(C)cc3c2OC(CNC(=O)C[C@@H]2C[C@@H](C)NC(=S)N2)C3)c1 (stereo not given in full),x,x,n,x,x
CC(=O)N1N=C(c2cccc([N+](=O)[O-])c2)OC1c1ccc(Cl)cc1Cl (stereo not given),n,n,u,n,10µM
Cc1ccccc1N=C(c1ccccc1)C1C(=O)c2ccccc2C1=O,x,x,n,n,x
O=C(NC(=S)Nc1ccc(N2CCN(C(=O)c3ccccc3)CC2)cc1)c1cccs1,u,u,u,-63.6,31.6µM
O=C(NCc1ccccc1)C(Nc1ccccc1)c1ccccc1F (stereo not given),x,x,x,n,x
CC1CCN(C(=O)Cn2c3ccc(F)cc3c3nc4n(c(=O)c32)CCCS4)CC1,x,x,u,n,u
COC(=O)C1=CN(c2cccc(C)c2)C=C(C(=O)OC)C1c1cc(OC)c(O)c([N+](=O)[O-])c1,4.1µM,u,n,n,n
COCCCNC(=O)c1sc2nc3n(c(=O)c2c1C)CCC3,n,x,n,n,x
CC(=O)N1CCN(C(=O)COc2ccc3oc4c(c3c2)CCCC4)CC1,n,n,n,n,u
COc1ccc(-c2nc3ccccc3c(=O)[nH]2)cc1,u,12.6µM,n,n,n
O=C1c2cccc3cccc(c23)C(=O)N1CC1CCN(CC(O)COCc2ccc3c(c2)OCO3)CC1 (stereo not given),u,u,n,n,10µM
C=CCn1c(COc2cccc(C)c2C)nnc1SCC(=O)N1CCN(c2ccccc2)CC1,5.6µM,u,18µM,u,u
COc1ccc(S(=O)(=O)N(Cc2ccccc2)Cc2nc3ccccc3c(=O)[nH]2)cc1,u,n,n,-99.8,u
CC1(C)Cc2c(sc3nc(N/N=C/c4ccccc4)[nH]c(=O)c23)CO1,n,u,u,u,n
CCOC(=O)C1(CCCc2ccccc2)CCN(Cc2cn(CC)nc2C)CC1,u,8.9µM,u,u,11µM
NC(=O)C1CCN(CC(O)COc2ccc(-c3ccccc3)cc2)CC1 (stereo not given),n,u,n,n,10µM
Cn1nc(-c2ccc(C(=O)Nc3ccc(OC(F)(F)F)cc3)cc2)c2ccccc2c1=O,n,x,14.1µM,n,x
Cc1ccc2c(CC(=O)N3CCOc4ccc(CN5C[C@@H](C)O[C@@H](C)C5)cc4C3)cc(=O)oc2c1,x,x,n,x,x
O=C(NCCc1ccccc1)c1ccc2nccnc2c1,2.82µM,1.26µM,n,n,n
COc1ccc(-c2ccc3[nH]c4c(c3c2)CCN2C(=O)[C@@H]([C@H](C)O)[C@@H](N(C)C(=O)Nc3ccc(F)cc3)C[C@@H]42)cc1,x,x,u,-100,x
CCCCOc1ccc(/C=C/C(=O)Nc2ccc([N+](=O)[O-])cc2C)cc1,n,n,n,n,u
O=C(c1ccccc1)N1CC(=O)N2[C@H](CO)[C@@H](c3ccc(Br)cc3)[C@@H]2C1,x,x,x,n,x
Cc1ccc(-c2nc3ccccn3c2Nc2ccc3c(c2)OCO3)o1,n,n,n,-101.0,x
SMILES,Lassa entry inh,Marburg entry inh,FMDV inh,HCMV antiviral,HCV inh
CCCCN1CC(COCc2ccccc2)Oc2cccc(Oc3ccccc3)c2S1(=O)=O (stereo not given),u,x,n,n,2.5µM
O=C(NCc1ccncc1)C12CC3CC(CC(Cl)(C3)C1)C2,x,n,n,n,n
COc1ccc(NC(=O)COc2ccc(N(C)S(=O)(=O)c3ccc(Cl)cc3)cc2)cc1OC,u,u,10µM,-88,0.63µM
Cc1ccc([C@@H]2[C@@H]3C(=O)N(C)C(=O)[C@@H]3[C@]3(C)C(=O)N(Cc4ccccc4)CC(=O)N23)o1,x,x,n,x,n
CCc1c(-c2ccccc2OC)ncn1Cc1cccc(-c2ccccc2)c1,x,x,n,-98,x
O=C(Nc1ccc(N2CCN(C(=O)c3cccs3)CC2)cc1)c1cccc(F)c1,n,u,n,n,n
COc1ccccc1-c1ccnc(-n2ncc(C(=O)N[C@H]3CCCCNC3=O)c2C2CC2)n1,x,x,n,x,x
NC(=O)c1nn(-c2ccc(Cl)cc2Cl)c(=O)cc1O,n,n,n,n,n
CC1CCc2c(sc3[nH]c(=S)n(C)c(=O)c23)C1 (stereo not given),n,n,n,n,n
C=CCn1c(SCc2csc(C)n2)nc2sc3c(c2c1=O)CCCC3,5µM,u,u,n,u
C=C=CCCN1C(=O)NC(c2ccccc2)C(C(=O)OC)=C1C (stereo not given),x,n,x,x,x
C=C1CC2(CC(c3ccccc3)OC(c3ccccc3)C2)OC1=O (stereo not given),u,u,22µM,n,u
COc1ccc(OC)c(CCNC(=O)c2cnn(-c3ccccc3)c2-n2cccc2)c1,n,u,n,-90,x
CN(Cc1ccc(Cl)cc1Cl)C(=O)c1cc(=O)c2ccccc2o1,n,n,n,-63.0,n
COc1ccc(Cl)cc1Nc1nc(N)c2ccccc2n1,n,u,n,n,14.1µM
